KCNQ2 block: KCNQ2 (rat) channel inhibition. hit rate 1.1% among 310,000. CHO-K1 KCNQ2, FluxOR thallium flux, 20 min; active compounds read low. O88943. B-score at 10 µM. AID 2156;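 active means fluorescence ratio B-score at most minus 3 library SDs, with starting brightness B-score within 2 library SDs, cut at about -5.5 in these data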
KCNQ2 pot: enhances the rat KCNQ2 potassium channel; O88943; CHO-K1 KCNQ2, FluxOR thallium flux fluorescence; active compounds read high; B-score at 10 µM; hit rate 0.54% among 310,000;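 active means fluorescence ratio B-score at least 3 SD of library B-scores, with initial fluorescence B-score within 3 of them, cut at about 5.3 in these data; same plate scores as AID 2156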;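 further: B-score of peak minus minimum over baseline fluorescence ratio after K+ and Tl+ stimulus; positive B-score means potentiation of KCNQ2 with more thallium influx and brighter signal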
Kir21 conf inh: confirmation of mouse Kir2.1 potassium channel inhibitors. shares compounds with KCNQ2 pot. Kir2.1-expressing cells, FluxOR thallium flux fluorescence; active compounds read low. Tl flux remaining, % of negative control (active compounds read low), % at 10 µM. hit rate 41% among 2,300. AID 2032;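 active means Primary-screen hit whose thallium flux fell at least 3 control SD below untreated wells in both duplicates, with normal baseline fluorescence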;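 further: 0% = blank wells without stimulus and 100% = stimulated no-compound controls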
Target sequence (P35561 whole entry, looked up): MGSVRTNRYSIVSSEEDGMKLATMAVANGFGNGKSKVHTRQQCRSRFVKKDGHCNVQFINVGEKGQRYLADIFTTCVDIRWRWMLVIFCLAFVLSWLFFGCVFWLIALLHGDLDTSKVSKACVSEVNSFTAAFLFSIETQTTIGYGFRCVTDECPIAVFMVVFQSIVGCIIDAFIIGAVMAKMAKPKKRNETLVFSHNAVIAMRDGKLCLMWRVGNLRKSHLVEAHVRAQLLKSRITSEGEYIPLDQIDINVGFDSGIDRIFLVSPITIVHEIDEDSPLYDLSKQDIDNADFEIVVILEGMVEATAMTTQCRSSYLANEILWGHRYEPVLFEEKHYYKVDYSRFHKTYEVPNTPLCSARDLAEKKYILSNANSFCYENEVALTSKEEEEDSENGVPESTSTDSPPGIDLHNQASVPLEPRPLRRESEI
HEK293 Tl flux: counter-screen for Kir2.1 inhibitors: effect in parental HEK293 cells | shares compounds with KCNQ2 pot | FluxOR thallium flux fluorescence; 0% = unstimulated blank wells | FluxOR signal as % of negative control (100 = no effect), % at 10 µM | hit rate 19% among 2,300;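 active means dye signal at least 3 control SD above or below untreated wells in both duplicates, raw fluorescence within 3, either direction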;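 further: percent is based on the flux ratio of peak minus minimum fluorescence over baseline F0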
CHO-K1 Tl ctr: alters thallium flux in parental CHO-K1 cells, KCNQ2 counter-screen; AID 2282; activity increase over 3SD of controls, % at 10 µM; hit rate 43% among 1,200; shares compounds with KCNQ2 pot; FluxOR thallium flux fluorescence; zero = vehicle mean+3SD, 100% = vehicle-minus-blank window;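 active means signal rise of at least 3 SD above the untreated control mean, in both duplicate wells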;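 further: counter screen of KCNQ2 potentiator hits so any rise reflects channel-independent effects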
KCNQ1 pot spec: selectivity of KCNQ2 potentiators: effect on human KCNQ1 | shares compounds with KCNQ2 pot | CHO KCNQ1 stable, FluxOR thallium flux fluorescence; beyond 3SD, as % of vehicle-control signal | activation over 3SD threshold, % at 10 µM | hit rate 28% among 1,200 | AID 2283;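 active means fluorescence ratio rise of at least 3 SD of vehicle wells above their mean, in both replicate wells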;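 further: 0% = vehicle mean plus 3 SD and 100% = vehicle minus unstimulated blank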
KCNQ2 pot confirm: confirmation of rat KCNQ2 potassium channel potentiators; shares compounds with KCNQ2 pot; CHO-KCNQ2 cells, FluxOR thallium flux fluorescence; potentiation, less the hit threshold, % at 10 µM; hit rate 68% among 1,200; AID 2287;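 active means fluorescence ratio rising 3 SD or more over the vehicle control mean in both replicates, plus primary screen hit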;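 further: peak minus minimum thallium fluorescence divided by baseline after K/Tl stimulus; 0% = vehicle mean plus 3 SD and 100% = vehicle minus unstimulated blank difference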
Kir2-1 sel: selectivity of KCNQ2 potentiators: effect on mouse Kir2.1. shares compounds with KCNQ2 pot. HEK293 Kir2.1, FluxOR thallium flux fluorescence. activity over 3SD threshold, % at 10 µM. hit rate 2% among 1,200. AID 2345;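 active means fluorescence ratio rise of at least 3 SD above the vehicle-control mean, seen in both replicates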;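 further: 0% = vehicle mean plus 3 SD and 100% = vehicle minus no-stimulus blank window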
KCNQ2 W236L MoA: rat KCNQ2 W236L mutant potentiation by KCNQ2 potentiators. shares compounds with KCNQ2 pot. CHO KCNQ2-W236L, automated patch clamp current. current increase over 3SD of negative controls (%), active compounds read high, % at 25 µM. hit rate 10% among 940;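 active means current increase at least 3 SD of the untreated controls above them in both duplicate recordings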
* marks the source's active call; other numbers are inactive results; i = inactive; nt = no result given. Rows were chosen to be rich in hits. Some 1.6% of all compounds tested hit in one or more screens of this group.

SMILES | KCNQ2 block | KCNQ2 pot | Kir21 conf inh | HEK293 Tl flux | others
CN(c1ccc(F)cc1)S(=O)(=O)c1ccc(Cl)c(C(=O)OCC(=O)NCc2ccco2)c1 | i | 8.8* | i | i | CHO-K1 Tl ctr=15*;KCNQ1 pot spec=-14;KCNQ2 pot confirm=24*;Kir2-1 sel=-40;KCNQ2 W236L MoA=i
Cc1cc(-c2csc3nc[nH]c(=S)c23)cc(C)c1C | i | 15* | i | 262%* | CHO-K1 Tl ctr=-9;KCNQ1 pot spec=-17;KCNQ2 pot confirm=36*;Kir2-1 sel=-20;KCNQ2 W236L MoA=i
CCCCCCCC(=O)N/N=C/c1ccco1 | i | 11* | i | i | CHO-K1 Tl ctr=0.0*;KCNQ1 pot spec=2.6*;KCNQ2 pot confirm=59*;Kir2-1 sel=-37;KCNQ2 W236L MoA=i
CC1(c2ccccc2)CC(C)(C)N2C(=O)/C(=C3\SC(=S)NC3=O)c3cccc1c32 (stereo unspecified) | i | 32* | i | i | CHO-K1 Tl ctr=-22;KCNQ1 pot spec=-22;KCNQ2 pot confirm=4.3*;Kir2-1 sel=-26;KCNQ2 W236L MoA=i
CCCN1C(=O)N(c2cccc(C)c2)C(C)(O)CC1(C)C (stereo unspecified) | i | nt | nt | nt
CC1CCc2c(sc(NS(=O)(=O)c3ccccc3)c2C(=O)OC(C)C)C1 (stereo unspecified) | i | 4.1 | i | i
CCCCN1C(=O)C(=Nc2cccc3cnccc23)c2ccccc21 | i | nt | 36%* | i
CCn1nc(C)c(CNC(=O)c2cc(COc3ccc(C)nc3)on2)c1C | i | 0.78 | nt | nt
COc1ccc(C[C@H]2CN3C(=NC[C@H]3Cc3ccccc3)N2CCNC(=O)c2ccc(C)c(Br)c2)cc1 | i | nt | 28%* | i
CC1=C(C(=O)NC(C)c2ccccc2)C2(CCC(C)CC2)OC1=O (stereo unspecified) | i | nt | nt | nt
NC(=O)c1ccc(SCC(=O)OCC(=O)N2CCN(C(=O)c3ccco3)CC2)c([N+](=O)[O-])c1 | i | 0.19 | nt | nt
Cc1ccc(-c2cnc3ccccc3n2)cc1C | i | nt | nt | nt
O=C(Cc1cc2ccccc2o1)NCc1ccc(F)cc1 | i | nt | nt | nt
CC(OC(=O)CCN=C1NS(=O)(=O)c2ccccc21)C(=O)N(C)C1CCCCC1 (stereo unspecified) | i | nt | nt | nt
CCOc1cc(N2CCOCC2)c(OCC)cc1NC(=O)COC(=O)c1ccccc1C | i | 0.04 | nt | nt
COc1cccc(NC(=O)CN(C)C(=O)c2cc(-c3cccc(Br)c3)nc3ccccc23)c1 | i | nt | nt | nt
CC(C)Cc1ccc(C(C)C(N)=NCCc2ccccc2)cc1 (stereo unspecified) | i | nt | i | i
CCc1ccc(C(=O)CSC2=C(C#N)C(c3ccco3)C(C(C)=O)=C(C)N2)cc1 (stereo unspecified) | i | 9.8* | i | i | CHO-K1 Tl ctr=113*;KCNQ1 pot spec=-11;KCNQ2 pot confirm=-5;Kir2-1 sel=-24
Cc1ccc(S(=O)(=O)N(CC(=O)NCc2ccccc2Cl)C(=O)N2CCN(C)CC2)cc1 | i | nt | nt | nt
NC(=O)COC(=O)c1sc2ccccc2c1Cl | i | 0.01 | nt | nt
O=[N+]([O-])c1cc(C(F)(F)F)ccc1Sc1nccn1Cc1ccccc1 | i | nt | 58%* | i
O=C(CNS(=O)(=O)c1c(Cl)cccc1Cl)N1CCCCCC1 | i | nt | nt | nt
Cc1cc(S(=O)(=O)N2CCOCC2)ccc1OCC(=O)N1CCCC1 | i | 0.29 | nt | nt
CCOC(=O)c1sc(NC(=O)CSc2nc3c(c(=O)n2-c2ccc(C)cc2)SCC3)c(C(=O)OCC)c1C | i | nt | nt | nt
CN(Cc1ccc(F)cc1)C(=O)C(Cc1ccccc1)NC(=O)c1ccccc1 (stereo unspecified) | i | nt | nt | nt
SMILES | KCNQ2 block | KCNQ2 pot | Kir21 conf inh | HEK293 Tl flux | others
COc1ccc(Cc2nnc(NC(=O)c3ccccc3C)s2)cc1 | i | 0.08 | nt | nt
O=C(NNC(=O)C(Cl)Cl)c1cnn(-c2ccccc2)c1C(F)(F)F | i | nt | nt | nt
CSC1=C(C#N)C(CC(C)C)C(C(C)=O)=C(C)N1 (stereo unspecified) | i | 1.2 | 72%* | i
CN1C(=O)/C(=C\c2ccccc2F)Sc2ccc(C(=O)NC3CCN(Cc4ccccc4)CC3)cc21 | i | nt | nt | nt
CCOc1ccc(C2=CSC3=NCCN23)cc1Cl | i | nt | nt | nt
Cc1ccc(/C=C/C(=O)OCc2nc(N)nc(Nc3ccccc3C)n2)o1 | i | 6.9* | i | i | CHO-K1 Tl ctr=144*;KCNQ1 pot spec=-6;KCNQ2 pot confirm=2.1*;Kir2-1 sel=-46;KCNQ2 W236L MoA=i
CC1(C)C2CC=C(/C=N/NC(=S)NCCc3ccccc3)C1C2 (stereo unspecified) | i | 5.5* | i | i | CHO-K1 Tl ctr=-15;KCNQ1 pot spec=-16;KCNQ2 pot confirm=-18;Kir2-1 sel=-26
O=C(COC(=O)c1cnccn1)N=c1sccn1Cc1ccccc1Cl | i | nt | nt | nt
C=Cc1ncc(OC)c2c1[nH]c1ccccc12 | i | nt | nt | nt
COc1cc(OC)cc(C(=O)Nc2ccc(C(=O)c3ccncc3)cc2)c1 | i | 11* | i | i | CHO-K1 Tl ctr=28*;KCNQ1 pot spec=42*;KCNQ2 pot confirm=20*;Kir2-1 sel=-36;KCNQ2 W236L MoA=i
COCCSc1ccccc1C(=O)N1CCc2ccccc21 | i | 1.1 | nt | nt
CCC(C)[C@H](NC(=O)[C@@H]1CSC2c3ccccc3C(=O)N21)C(=O)NCc1ccco1 (stereo partly specified) | i | nt | nt | nt
Cc1noc(C)c1CSCC(=O)Nc1ccccc1N1CCCCC1 | i | nt | 56%* | 76%*
COc1ccc(CC(=O)O/N=C(\N)c2ccccc2)cc1OC | i | nt | nt | nt
COc1ccccc1N(CC(=O)NCCSCc1ccc(Cl)cc1)S(C)(=O)=O | i | 0.05 | nt | nt
O=C(CN1CCCC(O)C1)N1c2ccccc2Sc2ccc(C(F)(F)F)cc21 (stereo unspecified) | i | nt | nt | nt
O=C(O)c1ccccc1Nc1cc(Cl)c2nonc2c1[N+](=O)[O-] | i | 0.04 | nt | nt
CCN(CC)c1ccc(/C=N/N2CCN(Cc3ccccc3Cl)CC2)c(O)c1 | i | nt | nt | nt
O=C(Cn1nnc(-c2ccccc2)n1)N1CCCCC1 | i | 1.5 | nt | nt
Cc1ccc(NC(=O)Cc2ccccc2)c(C)c1 | i | 6.4* | nt | nt | CHO-K1 Tl ctr=3.4*;KCNQ1 pot spec=-5;KCNQ2 pot confirm=7.4*;Kir2-1 sel=-48;KCNQ2 W236L MoA=i
CCOC(=O)N1CCC(c2cc(=O)n3[nH]cc(C(=O)OC)c3n2)CC1 | i | nt | nt | nt
CC(NS(=O)(=O)c1ccc(Br)s1)c1ccccc1 (stereo unspecified) | i | 0.04 | 50%* | i
CN(C)c1ccc(C(=O)N=c2sccn2C)cc1[N+](=O)[O-] | i | nt | nt | nt

Assay outcomes from PubChem.
